Test results taken from PubChem BioAssay (Tox21).
Several values for one entry are separate records, joined by “and”; a condition that tells them apart may be missing. Equal values may be shown once. Results filed as inconclusive are left out. Activity calls are given as the source filed them. Unless noted, calls follow the shape of the dose curve; as a rule, active = well fitted curve in the direction sought with a large enough effect in the repeat runs; inconclusive = weak or mixed curves; inactive = no such curve, though single readings can be large; an effect the other way counts as inactive or inconclusive.

Assays:
[1] = qHTS assay for small molecules that induce genotoxicity in human embryonic kidney cells expressing luciferase-tagged ATAD5 (AID 651632); also: nearly all actives have a fitted effect of over 15% in size
In short: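 Reporter cells (HEK293T) express luciferase-tagged ATAD5, a protein that accumulates after DNA damage. Treat 16 hr at 37C/5% CO2, add Amplite, wait 30 min at RT, and read luminescence.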

[2] = qHTS assay for small molecule agonists of the p53 signaling pathway - cell viability (AID 651633; calls by dose curve;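 also: p53RE-bla HCT reporter cells with a stable beta-lactamase p53 reporter; series mostly up to about 83 µM; nearly all actives have a fitted effect of over 30% in size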)
In short: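 p53RE-bla cells, seeded at 4,000 per well and rested 5 h at 37 C/5% CO2, received compounds in DMSO for 16 h at 37 C. CellTiter-Glo was then added, and luminescence was read after 30 min at room temperature to gauge cytotoxicity.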

[3] = qHTS assay for small molecules that induce genotoxicity in human embryonic kidney cells expressing luciferase-tagged ATAD5 - cell viability (AID 651634; calls by dose curve; also: nearly all actives have a fitted effect of over 25% in size; also: potency is read from the fitted curve at half-maximal effect)
In short: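 Seeding of 2,000 HEK293T ATAD5-luciferase cells per well preceded pin-tool compound transfer. Plates sat 15.5 hr at 37C under 5% CO2, then fluorescence was read after 30 min with CellTiter-Fluor.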

[4] = qHTS assay for small molecule disruptors of the mitochondrial membrane potential - cell viability (AID 720634; calls by dose curve;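 also: human HepG2 liver cancer cells; series mostly up to about 83 µM; nearly all actives have a fitted effect of over 20% in size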)
In short: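 Measuring cytotoxicity alongside mitochondrial potential, the screen quantified ATP by luminescence in HepG2 cells after 1 hr compound incubation and a 30 min room-temperature CellTiter-Glo step.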

[5] = qHTS assay for small molecule disruptors of the mitochondrial membrane potential (AID 720635); also: potency is read from the fitted curve at half-maximal effect
In short: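 HepG2 cells (2,000/well) attached overnight at 37C, then took compound for 1 hr at 37C, 5% CO2. Mito-MPS dye was added for 30 min; fluorescence was read at 490/535 nm (monomers) and 540/590 nm (aggregates).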

[6] = qHTS assay to test for compound auto fluorescence at 590 nm (red) in HepG2 cells (AID 720674)
In short: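 Intrinsic compound fluorescence in the red window (Ex/Em 540/590 nm) is measured in attached HepG2 cells exposed for 1 hr, DMSO vehicle as baseline, benchmarked to Rose Bengal sodium.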

[7] = qHTS assay to test for compound auto fluorescence at 535 nm (green) in HepG2 cells (AID 720675)
[8] = qHTS assay to test for compound auto fluorescence at 590 nm (red) in HEK293 cells (AID 720679)
In short: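 Plates of HEK293 cells (10% dialyzed FBS) are treated with 23 nL compound or DMSO vehicle after a 4-5 hr attachment period, incubated overnight at 37C, and read for red fluorescence at 540/590nm.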

[9] = qHTS assay to test for compound auto fluorescence at 460 nm (blue) in HEK293 cells (AID 720678)
In short: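 After cell attachment (4-5 hr, 37C), compounds were pinned onto HEK293 monolayers in 10% dialyzed FBS medium. The blue channel (405/460 nm) was read following overnight culture. Equivalency was calculated against triamterene.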
% is scaled to controls: 0 for no effect and ±100 for the full control effect.

CN1C(C)(C)CC(O)CC1(C)C
inactive: Potency [1] | Potency [2] | Potency [3] | outcome [4] | Potency [5] | outcome [6] | outcome [7] | outcome [8]

CN(C)[C@@H]1C(=O)C(C(=O)NCN2CCCC2)=C(O)[C@@]2(O)C(=O)C3=C(O)c4c(O)cccc4[C@@](C)(O)C3C[C@@H]12 (stereo not given in full)
inactive: Potency [1] | Potency [2] | Potency [3] | outcome [4] | Potency [5] | outcome [6] | outcome [7] | outcome [8]

O=C(O)c1cn(C2CC2)c2cc(N3CCNCC3)c(F)cc2c1=O
inactive: Potency [1] | Potency [2] | Potency [3] | outcome [4] | Potency [5] | fluorescence, relative to Rose Bengal [6] -0.332% [at 18.6 µM] | fluorescence, % of fluorescein control [7] 0.0071% [at 18.6 µM] | fluorescence, % of triamterene [9] 0.0142% [at 18.6 µM] | fluorescence, % of fluorescent control [8] -0.0071% [at 18.6 µM]

C=C(C)C(=O)OCC1CCCO1 (stereo not given)
inactive: Potency [1] | Potency [2] | Potency [3] | outcome [4] | Potency [5] | outcome [6] | outcome [7] | outcome [9] | outcome [8]

CN1CC(=O)N/C1=N/C(=O)Nc1cccc(Cl)c1
active: Potency [5] 21.1 µM and 26.6 µM
inactive: Potency [1] | Potency [2] | Potency [3] | outcome [4] | outcome [6] | outcome [7] | outcome [9] | outcome [8]

CCN[C@@H]1C[C@H](N)[C@@H](OC2OC(CN)=CCC2N)[C@H](O)[C@H]1O[C@H]1OC[C@](C)(O)[C@H](NC)[C@H]1O (stereo not given in full)
inactive: Potency [1] | Potency [2] | Potency [3] | outcome [4] | Potency [5] | outcome [6] | outcome [7] | outcome [9] | outcome [8]

O=C(O)c1cc(C(=O)O)cc(C(=O)O)c1
inactive: Potency [1] | Potency [2] | Potency [3] | outcome [4] | Potency [5] | outcome [6] | outcome [7] | outcome [9] | outcome [8]

O=C(O)CCSCCC(=O)O
inactive: Potency [1] | Potency [2] | Potency [3] | outcome [4] | Potency [5] | outcome [6] | outcome [7] | outcome [9] | outcome [8]

COc1ccccc1OCC1CNC(=O)O1 (stereo not given)
inactive: Potency [1] | Potency [2] | Potency [3] | outcome [4] | Potency [5] | outcome [6] | outcome [7] | outcome [9] | outcome [8]

CCC(C(=O)NC(=O)NC(C)=O)c1ccccc1 (stereo not given)
inactive: Potency [1] | Potency [2] | Potency [3] | outcome [4] | Potency [5] | outcome [6] | outcome [7] | outcome [9] | outcome [8]

O=C(O)Cc1csc(-c2ccc(Cl)cc2)n1
inactive: Potency [1] | Potency [2] | Potency [3] | outcome [4] | Potency [5] | outcome [6] | outcome [7] | outcome [9] | outcome [8]

CC(=O)NC(=O)c1ccccc1O
inactive: Potency [1] | Potency [2] | Potency [3] | outcome [4] | Potency [5] | outcome [6] | outcome [7] | outcome [9] | outcome [8]

CN(C)C(=O)Oc1ccc[n+](C)c1
inactive: Potency [1] | Potency [2] | Potency [3] | outcome [4] | Potency [5] | outcome [6] | outcome [7] | outcome [9] | outcome [8]

C=COCC1CCC(COC=C)CC1 (stereo not given)
inactive: Potency [1] | Potency [2] | Potency [3] | outcome [4] | Potency [5] | outcome [6] | outcome [7] | outcome [9] | outcome [8]

NC(CCC(=O)O)C(=O)O (stereo not given)
inactive: Potency [1] | Potency [2] | Potency [3] | outcome [4] | Potency [5] | outcome [6] | outcome [7] | outcome [9] | outcome [8]

CO[C@@]1(NC(=O)CSC[C@@H](N)C(=O)O)C(=O)N2C(C(=O)O)=C(CSc3nnnn3C)CS[C@@H]21
inactive: Potency [1] | Potency [2] | Potency [3] | outcome [4] | Potency [5] | outcome [6] | outcome [7] | outcome [9] | outcome [8]

CCN(C=O)CC
inactive: Potency [1] | Potency [2] | Potency [3] | outcome [4] | Potency [5] | outcome [6] | outcome [7] | outcome [9]

COc1cc(C(=O)NCc2ccc(OCCN(C)C)cc2)cc(OC)c1OC
inactive: Potency [1] | Potency [2] | Potency [3] | outcome [4] | Potency [5] | fluorescence, relative to Rose Bengal [6] 1.14% [at 18.6 µM] | fluorescence, % of fluorescein control [7] 0.0603% [at 18.6 µM] | fluorescence, % of triamterene [9] -0.345% [at 18.6 µM] | fluorescence, % of fluorescent control [8] -0.334% [at 18.6 µM]

O=CN(CCO)CCO
inactive: Potency [1] | Potency [2] | Potency [3] | outcome [4] | Potency [5] | outcome [6] | outcome [7] | outcome [9] | outcome [8]

Clc1cc(Cl)cc(Cl)c1
inactive: Potency [1] | Potency [2] | Potency [3] | outcome [4] | Potency [5] | outcome [6] | outcome [7] | outcome [9] | outcome [8]

CN1[C@@H]2CC[C@H]1CC(OC(=O)C(O)c1ccccc1)C2 (stereo not given in full)
inactive: Potency [1] | Potency [2] | Potency [3] | outcome [4] | Potency [5] | outcome [6] | outcome [7] | outcome [9] | outcome [8]

CC(=O)c1ccccc1[N+](=O)[O-]
inactive: Potency [1] | Potency [2] | Potency [3] | outcome [4] | Potency [5] | outcome [6] | outcome [7] | outcome [9] | outcome [8]

Cc1ccc(C(=O)Nc2ccc(S(=O)(=O)O)c3cc(S(=O)(=O)O)cc(S(=O)(=O)O)c23)cc1NC(=O)c1cccc(NC(=O)Nc2cccc(C(=O)Nc3cc(C(=O)Nc4ccc(S(=O)(=O)O)c5cc(S(=O)(=O)O)cc(S(=O)(=O)O)c45)ccc3C)c2)c1
inactive: Potency [1] | Potency [2] | Potency [3] | outcome [4] | outcome [6] | outcome [7] | outcome [9] | outcome [8]

Cc1ccc(-c2ncc(Cl)cc2-c2ccc(S(C)(=O)=O)cc2)cn1
inactive: Potency [1] | Potency [2] | Potency [3] | outcome [4] | Potency [5] | outcome [6] | outcome [9] | outcome [8]

COc1cc(C(=O)OC(COCCC(C)C)CN2CCOCC2)cc(OC)c1OC (stereo not given)
inactive: Potency [1] | Potency [2] | Potency [3] | outcome [4] | Potency [5] | outcome [6] | outcome [9]

CC(CO)(CO)[N+](=O)[O-]
inactive: Potency [1] | Potency [2] | Potency [3] | outcome [4] | outcome [6] | outcome [7] | outcome [9] | outcome [8]

FB(F)F
inactive: Potency [1] | Potency [2] | Potency [3] | outcome [4] | outcome [6] | outcome [7] | outcome [9] | outcome [8]

CC(=O)OCC(=O)[C@@]1(O)[C@H](C)C[C@H]2[C@@H]3CCC4=CC(=O)C=C[C@]4(C)[C@@]3(F)[C@@H](O)C[C@@]21C
inactive: Potency [1] | Potency [2] | Potency [3] | outcome [4] | outcome [6] | outcome [7] | outcome [9] | outcome [8]

O=S(=O)(O)c1cccc(S(=O)(=O)O)c1
inactive: Potency [1] | Potency [2] | Potency [3] | outcome [4] | outcome [6] | outcome [7] | outcome [9] | outcome [8]

CC(C)C(=O)OC(=O)C(C)C
inactive: Potency [1] | Potency [2] | Potency [3] | outcome [4] | Potency [5] | outcome [6] | outcome [9] | outcome [8]

CN(C)CCCN(C)CCCN(C)C
inactive: Potency [1] | Potency [2] | Potency [3] | outcome [4] | outcome [6] | outcome [7] | outcome [9] | outcome [8]

CCO[Si](OCC)(OCC)c1ccccc1
inactive: Potency [1] | Potency [2] | Potency [3] | outcome [4] | outcome [6] | outcome [7]

Cc1ncc([C@@H](CCCCCCc2ccc3c(n2)NCCC3)CC(=O)O)cn1
active: Potency [3] 0.0273 µM
inactive: Potency [1] | Potency [2] | outcome [4] | outcome [6] | outcome [7] | outcome [9] | outcome [8]

CCN(Cc1ccccc1)c1ccccc1
inactive: Potency [1] | Potency [2] | Potency [3] | outcome [4] | outcome [6] | outcome [7] | outcome [9] | outcome [8]

CCCCCCCCCCCCCCCCCCO
inactive: Potency [1] | Potency [2] | Potency [3] | outcome [4] | Potency [5] | outcome [6] | outcome [9] | outcome [8]

CC1=C(C/C=C(\C)CCC[C@H](C)CCC[C@H](C)CCCC(C)C)C(=O)c2ccccc2C1=O
inactive: Potency [1] | Potency [2] | Potency [3] | outcome [4] | outcome [6] | outcome [7] | outcome [9] | outcome [8]

CC(C)(C)c1ccc(-c2ccc(C(C)(C)C)cc2)cc1
inactive: Potency [1] | Potency [2] | Potency [3] | outcome [4] | outcome [6] | outcome [7] | outcome [9] | outcome [8]

CCCOC(=O)CC
inactive: Potency [1] | Potency [2] | Potency [3] | outcome [4] | outcome [6] | outcome [7]

O=S(=O)(O)c1cc(O)c(O)c(S(=O)(=O)O)c1
inactive: Potency [1] | Potency [2] | Potency [3] | outcome [4] | outcome [6]

CCOC(=O)COC(=O)c1ccccc1C(=O)OCC
inactive: Potency [1] | Potency [2] | Potency [3] | outcome [4] | outcome [6] | outcome [7] | outcome [9] | outcome [8]

COc1cc2c(cc1OC)-c1cc3ccc(OC)c(OC)c3c[n+]1CC2
inactive: Potency [1] | Potency [2] | Potency [3] | outcome [4] | outcome [6] | outcome [9] | outcome [8]
active: Potency [5] 17.4 µM

c1ccc(Cc2ccccc2)cc1
inactive: Potency [1] | Potency [2] | Potency [3] | outcome [4] | outcome [6] | outcome [7] | outcome [9] | outcome [8]

NC(=O)N1c2ccccc2CC(=O)c2ccccc21
inactive: Potency [1] | Potency [2] | Potency [3] | outcome [4] | Potency [5] | outcome [6] | outcome [7] | outcome [8]
